Inconclusive results are not listed. Activity calls are given as the source filed them. Calls come from the whole dose curve; as a rule, active = well fitted cell-killing curve with a large enough effect; inconclusive = small, poorly fitted or top-dose-only effect; inactive = no such curve, though single readings can be large or run the other way.
experiment: qHTS of pediatric cancer cell lines to identify multiple opportunities for drug repurposing: Primary screen for NB1643 cells (AID 1347099); settings: NB1643 neuroblastoma viability, CellTiter-Glo luminescence, 48 h; series mostly up to 46 µM; activity change, negative = cytotoxic: at the top concentration; note: nearly all actives have a fitted effect of over 50% in size;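 for activity change, negative = cytotoxic: plate controls were DMSO neutral control for no effect and bortezomib positive control for full effect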
How it was run: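 Following a 5-hour attachment period, cells at 500-1,000/well received compounds and were cultured for 48 hours. CellTiter-Glo was added and luminescence read to estimate viable, metabolically active cells.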
Potency is the fitted concentration of half-maximal effect.

Compound | activity change, negative = cytotoxic | Potency
CNC(=O)CN(CCN(CCN(CC(=O)[O-])CC(=O)NC)CC(=O)[O-])CC(=O)[O-].O.[Gd+3] | 0.795% (inactive) | 
OC(CCN1CCCCC1)(c1ccccc1)c1ccccc1 | 3.82% (inactive) | 
COc1cc2c(cc1OC)[C@@H]1CC(=O)[C@@H](CC(C)C)CN1CC2 | 0% (inactive) | 
CC1(C)O[C@@H]2C[C@H]3[C@@H]4CCC5=CC(=O)CC[C@]5(C)[C@@]4(F)[C@@H](O)C[C@]3(C)[C@]2(C(=O)CCl)O1 | 0% (inactive) | 
CCCC(=O)O[C@]1(C(=O)CO)CC[C@H]2[C@@H]3CCC4=CC(=O)CC[C@]4(C)[C@H]3[C@@H](O)C[C@@]21C | -3.52% (inactive) | 
C[C@]12CC[C@H]3[C@@H](CCC4=CC(=O)CC[C@@]43C)[C@@H]1CC[C@@H]2C(=O)CO | 0.648% (inactive) | 
C[C@@H]1C[C@H]2[C@@H]3CCC4=CC(=O)C=C[C@]4(C)[C@@]3(F)[C@@H](O)C[C@]2(C)[C@H]1C(=O)CO | 0% (inactive) | 
C[C@@H]1C[C@H]2[C@@H]3C[C@H](F)C4=CC(=O)C(Cl)=C[C@]4(C)[C@@]3(F)[C@@H](O)C[C@]2(C)[C@@]1(O)C(=O)CO | -1.54% (inactive) | 
CC(=O)[C@H]1CC[C@H]2[C@@H]3C[C@H](C)C4=CC(=O)CC[C@]4(C)[C@H]3[C@@H](O)C[C@]12C | 0% (inactive) | 
O=C(OCC(O)CO)c1ccccc1Nc1ccnc2cc(Cl)ccc12 (centres undefined) | -2.78% (inactive) | 
CC(=O)Oc1ccc(C(c2ccc(OC(C)=O)cc2)c2ccccn2)cc1 | 0% (inactive) | 
O=C(COc1ccc(Cl)cc1)N1CCN(Cc2ccc3c(c2)OCO3)CC1 | -18.4% (inactive) | 
CCOC(=O)n1ccn(C)c1=S | -14.3% (inactive) | 
COc1cc(C(=S)N2CCOCC2)cc(OC)c1OC | 3.83% (inactive) | 
CCCCC(=O)O[C@]1(C(=O)CO)CC[C@H]2[C@@H]3CCC4=CC(=O)CC[C@]4(C)[C@H]3[C@@H](O)C[C@@]21C | 22.8% (inactive) | 
CCN(CC)CCOC(=O)C(c1ccccc1)C1CCCCC1 (centres undefined) | 0% (inactive) | 
O=C(CCCN1CCC(O)(c2ccc(Br)cc2)CC1)c1ccc(F)cc1 |  | 23.7 nM (active)
NC(CS)C(=O)O (centres undefined) | -4.67% (inactive) | 
Cc1c(F)c(N2CCNC(C)C2)cc2c1c(=O)c(C(=O)O)cn2C1CC1 (centres undefined) | 16.2% (inactive) | 
CC(=O)OCC(=O)[C@@]1(O)CC[C@H]2[C@@H]3CCC4=CC(=O)C=C[C@]4(C)[C@H]3[C@@H](O)C[C@@]21C | -0.265% (inactive) | 

Compound | activity change, negative = cytotoxic | Potency
COc1cc(/C=C/C(=O)O[C@H]2CC[C@]34C[C@]35CC[C@]3(C)[C@@H]([C@H](C)CCC=C(C)C)CC[C@@]3(C)[C@@H]5CC[C@H]4C2(C)C)ccc1O | 8.83% (inactive) | 
CCCCCCCCCCCCCCNCCO | 12.8% (inactive) | 
CC1(C)O[C@@H]2C[C@H]3[C@@H]4C[C@H](F)C5=CC(=O)CC[C@]5(C)[C@H]4[C@@H](O)C[C@]3(C)[C@]2(C(=O)CO)O1 | 12.1% (inactive) | 
CC(C)(CO)[C@@H](O)C(=O)NCCCO | 29.6% (inactive) | 
CCN(CC)C(=O)N1CCN(C)CC1 | -0.0458% (inactive) | 
NC(CO)(CO)CO | -13.1% (inactive) | 
NCCCC[C@H](N[C@@H](CCc1ccccc1)C(=O)O)C(=O)N1CCC[C@H]1C(=O)O | 7.67% (inactive) | 
O=C(O)CNC(=O)c1ccccc1 | 10.2% (inactive) | 
Cc1nc2n(c(=O)c1CCN1CCC(c3noc4cc(F)ccc34)CC1)CCC[C@H]2O | 7.82% [at 16.1 µM] (inactive) | 
O=c1[nH]c(=O)n([C@H]2C[C@H](O)[C@@H](CO)O2)cc1C(F)(F)F | 0% (inactive) | 
CC(Cc1ccccc1)(NC(=O)CN)c1ccccc1 (centres undefined) | 8.98% (inactive) | 
OCc1ccccc1O | 12.8% (inactive) | 
CO/N=C1\CN(c2nc3c(cc2F)c(=O)c(C(=O)O)cn3C2CC2)CC1CN (centres undefined) | 5.62% (inactive) | 
C[C@]12CCC(=O)C=C1[C@@H]1C[C@@H]1[C@H]1[C@@H]3[C@@H]4C[C@@H]4[C@@]4(CCC(=O)O4)[C@@]3(C)CC[C@@H]12 | -9.42% (inactive) | 
c1ccc(CNCCNCc2ccccc2)cc1 | 8.04% (inactive) | 
OC[C@H]1O[C@H](O[C@]2(CCl)O[C@H](CCl)[C@@H](O)[C@@H]2O)[C@H](O)[C@@H](O)[C@H]1Cl | 11.9% (inactive) | 
O=C1OC2(c3ccc(O)cc3Oc3cc(O)ccc32)c2ccccc21 | -11.5% (inactive) | 
C[C@]12CC[C@@H]3c4ccc(O)cc4CC[C@H]3[C@@H]1C[C@@H](O)[C@@H]2O | -3.36% (inactive) | 
NCCC(O)(P(=O)(O)O)P(=O)(O)O | 1.55% (inactive) | 

— PubChem BioAssay (NCATS)
